Activity calls are given as the source filed them.

The nature of assay [1]: E. coli DRC41 culture turbidity changes, primary screen, E. coli filamentation inducer project, strain DRC41, OD650, 48 h (AID 1152).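 Also: E. coli MC1000 strain DRC41 lacking acrAB efflux pump and sulA.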 Particulars: E. coli DRC41 (acrAB sulA), higher = more signal, called active from +8 up or from −8 down.
The nature of assay [2]: small-molecule binders of probe aLefty1, primary screen, biochemical, small-molecule microarray, 635/667 nm fluorescence (AID 1153).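 Also: score merges spot fluorescence with signal-to-noise ratio from the scanned slide images.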 Particulars: higher = more signal.
Assay [3] is described as follows: PSAC antagonists in infected red cells, primary screen, cell-based, P. falciparum Indochina, OD700, 1 h (AID 1154). Particulars: P. falciparum Indochina infected RBC osmotic lysis, higher = more signal, called active from +8 up or from −8 down.
Assay [4] is described as follows: PSAC antagonists in infected red cells, primary screen, cell-based, P. falciparum Indochina, OD700, 2 h (AID 1155).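 Also: lysis reports solute entry through the parasite surface anion channel PSAC; channel blockers reduce lysis of infected cells.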 Particulars: P. falciparum Indochina infected erythrocytes, osmotic lysis OD700; higher = more signal, called active from +8 up or from −8 down.
A short description of assay [5]: osmotic lysis modulators in infected erythrocytes, primary screen, PSAC antagonist project, cell-based, P. falciparum Indochina, OD700, 3 h (AID 1156). The note with it: higher = more signal, called active from +8 up or from −8 down.
Assay [6] can be described thus: PSAC antagonists in infected red cells, primary screen, cell-based, P. falciparum Indochina, OD700, 18 h (AID 1157). Particulars: P. falciparum Indochina infected erythrocytes, osmotic lysis OD700, 18 h; higher = more signal, called active from +8 up or from −8 down.
Assay [7] can be described thus: modulators of S6 phosphorylation in cells, primary screen, cell-based, A549, cytoblot, luminescence, serum-stimulated (AID 1158).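 Also: serum-stimulated A549 lung adenocarcinoma cells; signal is phosphorylated S6 detected by cytoblot immunostaining with HRP secondary.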 The note with it: A549 phospho-S6 cytoblot, 5 h, higher = more signal.
Assay [8] deals with NADPH oxidase 2 (Homo sapiens) (UniProt P04839). Put plainly: NOX2-dependent H2O2 signal modulators, primary screen, NOX inhibitor project, cell-based, HEK293-NOX2, PMA-stimulated, Amplex Red fluorescence (AID 1159). Also: test concentration not given here. Particulars: 45 min, higher = more signal, called active from +8 up or from −8 down.
Chain of NADPH oxidase 2 (Homo sapiens) (P04839 whole entry, looked up): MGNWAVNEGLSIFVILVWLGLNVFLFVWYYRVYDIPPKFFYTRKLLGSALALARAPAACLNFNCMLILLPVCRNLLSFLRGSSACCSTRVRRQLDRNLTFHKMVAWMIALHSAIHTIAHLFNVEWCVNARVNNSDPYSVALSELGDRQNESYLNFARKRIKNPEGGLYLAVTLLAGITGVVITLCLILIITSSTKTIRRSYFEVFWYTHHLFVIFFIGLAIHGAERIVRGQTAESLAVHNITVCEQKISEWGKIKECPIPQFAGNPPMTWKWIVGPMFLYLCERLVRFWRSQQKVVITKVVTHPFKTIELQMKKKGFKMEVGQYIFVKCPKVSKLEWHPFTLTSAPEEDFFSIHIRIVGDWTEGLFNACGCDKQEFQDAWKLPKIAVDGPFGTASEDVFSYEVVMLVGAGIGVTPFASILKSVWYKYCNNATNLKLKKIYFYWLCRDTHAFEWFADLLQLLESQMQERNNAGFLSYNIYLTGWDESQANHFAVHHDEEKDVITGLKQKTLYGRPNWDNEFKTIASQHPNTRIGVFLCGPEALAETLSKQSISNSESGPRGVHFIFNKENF
The target in assay [9] is NADPH oxidase 4 (Homo sapiens) (UniProt Q9NPH5). Description: NOX4-dependent H2O2 signal modulators, primary screen, NOX inhibitor project, cell-based, HEK293-NOX4, tetracycline-induced, Amplex Red fluorescence (AID 1160). The note with it: 45 min, higher = more signal, called active from +8 up or from −8 down.
Chain of NADPH oxidase 4 (Homo sapiens) (Q9NPH5 whole entry, looked up): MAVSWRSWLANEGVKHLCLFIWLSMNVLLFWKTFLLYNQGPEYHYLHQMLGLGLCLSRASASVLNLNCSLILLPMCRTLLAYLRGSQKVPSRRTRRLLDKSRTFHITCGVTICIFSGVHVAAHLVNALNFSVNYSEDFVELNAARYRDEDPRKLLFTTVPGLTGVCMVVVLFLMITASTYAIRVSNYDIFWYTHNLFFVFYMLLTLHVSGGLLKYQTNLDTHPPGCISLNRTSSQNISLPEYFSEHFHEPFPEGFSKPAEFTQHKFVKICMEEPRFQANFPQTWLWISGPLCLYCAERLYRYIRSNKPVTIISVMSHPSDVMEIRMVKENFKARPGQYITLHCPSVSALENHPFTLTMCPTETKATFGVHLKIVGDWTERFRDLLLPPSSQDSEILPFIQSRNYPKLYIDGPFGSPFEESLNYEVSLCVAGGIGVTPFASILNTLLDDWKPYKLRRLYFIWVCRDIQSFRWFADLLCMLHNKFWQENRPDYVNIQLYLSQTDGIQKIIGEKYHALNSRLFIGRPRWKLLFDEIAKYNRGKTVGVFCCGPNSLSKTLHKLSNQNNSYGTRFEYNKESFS
Assay [10] has as its target NADPH oxidase 5 (Homo sapiens) (UniProt Q96PH1). Description: NOX5-dependent H2O2 signal modulators, primary screen, NOX inhibitor project, cell-based, HEK293-NOX5, Amplex Red fluorescence (AID 1161). The note with it: HEK293-NOX5, ionomycin, 45 min, higher = more signal.

Chain of NADPH oxidase 5 (Homo sapiens) (Q96PH1 whole entry, looked up): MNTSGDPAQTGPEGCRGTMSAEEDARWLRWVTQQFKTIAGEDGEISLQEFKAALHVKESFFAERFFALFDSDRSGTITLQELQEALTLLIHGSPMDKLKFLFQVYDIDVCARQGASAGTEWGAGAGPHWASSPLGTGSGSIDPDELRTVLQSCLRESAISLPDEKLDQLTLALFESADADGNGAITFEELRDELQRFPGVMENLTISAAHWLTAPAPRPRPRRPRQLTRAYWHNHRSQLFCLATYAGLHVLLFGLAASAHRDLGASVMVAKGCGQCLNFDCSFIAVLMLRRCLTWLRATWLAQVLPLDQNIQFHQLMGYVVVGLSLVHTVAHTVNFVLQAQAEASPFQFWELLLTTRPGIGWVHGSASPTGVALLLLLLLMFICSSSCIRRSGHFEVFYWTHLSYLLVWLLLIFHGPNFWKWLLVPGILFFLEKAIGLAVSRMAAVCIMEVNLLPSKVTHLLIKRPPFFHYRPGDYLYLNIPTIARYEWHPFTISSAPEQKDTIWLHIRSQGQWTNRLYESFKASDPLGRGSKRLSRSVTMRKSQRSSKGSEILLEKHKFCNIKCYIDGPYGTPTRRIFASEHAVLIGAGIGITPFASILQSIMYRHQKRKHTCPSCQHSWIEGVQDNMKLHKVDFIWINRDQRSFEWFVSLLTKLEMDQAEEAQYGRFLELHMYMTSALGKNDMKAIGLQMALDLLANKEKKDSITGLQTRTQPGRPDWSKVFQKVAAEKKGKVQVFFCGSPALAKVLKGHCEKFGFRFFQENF

As for `NC(=O)NCC#Cc1ccc2c(c1)[C@]1(C(=O)N2)[C@H](C(=O)O)[C@H]2C(=O)O[C@H](c3ccccc3)[C@H](c3ccccc3)N2[C@@H]1c1ccccc1OCCO`, the z-score in assay [1] is 3.32 (inactive); in assay [3], -1.21 (inactive); in assay [4], -1.81 (inactive); in [5], -3.99 (inactive); in assay [6], -2.67 (inactive); in [7], 2.78. Besides, the z-score in assay [8] is 2.1 (inactive); in [9], 0.786 (inactive); in assay [10], -0.188. In addition, the composite z-score in [2] was found to be 0.73.
In the case of `C[n+]1ccc(CCCO)cc1`, the z-score in [1] was -0.885 (inactive); in assay [3], 0.599 (inactive); in assay [4], -0.0234 (inactive); in assay [5], 1.87 (inactive); in assay [6], 0.131 (inactive); in assay [7], -0.283. In addition, the figures for the z-score in assay [8], in assay [9] and in assay [10] were 0.176 (inactive), -0.435 (inactive) and -1.72, respectively. Moreover, the composite z-score in [2] was 0.33.
Turning to `COc1ccc([Si](C)(C)[C@H]2[C@H](CC(=O)N3Cc4ccccc4C[C@H]3CO)O[C@@]3(C(=O)N(Cc4cccc(N5CCCCC5=O)c4)c4ccccc43)[C@@H]2C)cc1`, the z-score in assay [1] was -0.431 (inactive); in assay [3], 3.41 (inactive); in [4], 0.966 (inactive); in assay [5] it was 0.357 (inactive); in assay [6], 0.549 (inactive); in assay [7] it was 1.83. For the same compound, the values for the z-score in assay [8], in assay [9] and in assay [10] were -0.508 (inactive), 0.916 (inactive) and -0.169, respectively. The compound also came in with a composite z-score in assay [2] of 0.0391.
In the case of `CC1CC/C=C\[C@H]2OC34C=CCN(C(C)C)C(=O)[C@H]3N(CCCCCO)C(=O)[C@@H]4C2C(=O)O1` (stereo not given in full), the z-score in assay [1] was 0.881 (inactive); in assay [3], -0.54 (inactive); in [4], 0.0524 (inactive); in [5], 0.66 (inactive); in assay [6], 0.427 (inactive); in assay [7], -0.61. For the same compound, the z-score in assay [8] was 0.745 (inactive); in assay [9], -0.338 (inactive); in [10], 1.05. The compound also came in with a composite z-score in assay [2] of -0.15.
Consider `CCC[C@@H]1C[C@@]1(CCC)[C@@H](NP(=O)(c1ccccc1)c1ccccc1)c1ccc(Cl)cc1`, for which the z-score in assay [1] is -2.39 (inactive); in [3], 0.887 (inactive); in assay [4], 0.0991 (inactive); in [5], 0.278 (inactive); in assay [6], 0.323 (inactive); in assay [7] it was 0.0038. The z-score in assay [8] is -0.769 (inactive); in assay [9], -1.97 (inactive); in assay [10], 0.429. Moreover, in assay [2], the composite z-score was 0.0315.
As to `O=C1O[C@@H](c2ccccc2)[C@@H](c2ccccc2)N2[C@@H](c3ccccc3OCCO)[C@]3(C(=O)Nc4ccc(C#CC5=CCCCC5)cc43)[C@@H](C(=O)NC[C@H](O)c3ccccc3)[C@H]12`, the z-score in [1] was 2 (inactive); in assay [3] it was 0.996 (inactive); in assay [4] it was 0.526 (inactive); in assay [5] it was -2.18 (inactive); in assay [6] it was 0.0195 (inactive); in [7], 0.581. Also, the z-score is 1.74 (inactive) in assay [8], 1.1 (inactive) in assay [9] and 2.55 in [10]. In [2], this compound displayed a composite z-score of 0.277.
For `Cc1ccc(S[C@]2(C(=O)NC(C)C)CC(=O)N(C3Cc4ccccc4C3)[C@@H]2c2ccc(CO)cc2I)cc1`, the z-score in assay [1] was 0.135 (inactive); in [3], 8.47 (active); in assay [4], 1.39 (inactive); in assay [5] it was 1.67 (inactive); in [6], 0.13 (inactive); in assay [7] it was -0.086. Moreover, the z-score is 1.87 (inactive) in assay [8], -1.89 (inactive) in assay [9] and 1.23 in [10]. The composite z-score in assay [2] is -0.788.
Regarding `CC=CC(O)C1C=CC2C(=O)N(C)C(=O)C2N1Nc1ccc([N+](=O)[O-])cc1[N+](=O)[O-]` (stereo not given), the z-score in assay [1] is -1.33 (inactive); in [3], 1.67 (inactive); in assay [4], 0.917 (inactive); in assay [5], 0.566 (inactive); in assay [6] it was 1.1 (inactive); in [7] it was -0.711. In addition, the z-score is -0.379 (inactive) in assay [8], -1.05 (inactive) in assay [9] and -1.09 in assay [10]. The same compound yielded a composite z-score in [2] of -0.094.
As for `[N-]=[N+]=NCc1ccccc1C[C@@]1(C(=O)NCCN2CCOCC2)N=C(c2ccc(OCCCO)cc2)O[C@@H]1c1ccccc1N=[N+]=[N-]`, the z-score is -0.337 (inactive) in assay [1]; 31.3 (active) in assay [3]; 27.4 (active) in assay [4]; 2.72 (inactive) in assay [5]; 2.46 (inactive) in assay [6]; 1.17 in [7]. Besides, the z-score was -3.58 (inactive) in assay [8], -1.36 (inactive) in assay [9] and -2.32 in assay [10]. In assay [2], this compound came in with a composite z-score of 0.534.
Take `COC(=O)[C@@]1(Cc2ccc(F)cc2)[C@H]2c3cc(C(=O)N4CCCC4)n(CCc4c[nH]c5ccc(OC)cc45)c3C[C@H]2CN1C(=O)c1ccccc1`: the z-score in [1] is -1.06 (inactive); in assay [3], 4.03 (inactive); in [4], -0.165 (inactive); in [5] it was 0.217 (inactive); in [6] it was -0.583 (inactive); in assay [7] it was 1.03. In addition, the z-score is -3.07 (inactive) in [8], 0.118 (inactive) in assay [9] and -2.39 in [10]. In [2], the composite z-score is 1.97.
For the compound `COc1c(C)cc(-c2cc3c(c(-c4ccccc4)n2)[Si](C(C)C)(C(C)C)OC3)cc1C`, the z-score in assay [1] was 0.118 (inactive); in assay [3] it was 1.54 (inactive); in [4] it was 0.494 (inactive); in assay [5] it was 0.392 (inactive); in [6], 0.506 (inactive); in assay [7], 0.768. Moreover, the z-score in [8] was 0.956 (inactive); in [9], 0.103 (inactive); in assay [10], 0.829. Further, in assay [2], the composite z-score is -0.0287.
For the compound `COc1cc(CO)cc(I)c1O[C@H]1C=C(C(=O)NCCO)C[C@@H](N(CC2CCCCC2)C(=O)c2ccc(C(F)(F)F)cc2)[C@@H]1O`, the z-score in [1] was 1.76 (inactive); in assay [3] it was 1.05 (inactive); in [4], 0.447 (inactive); in assay [5] it was 1.69 (inactive); in assay [6] it was 0.329 (inactive); in assay [7], 0.597. Also, the values for the z-score in assay [8], in [9] and in assay [10] were -0.363 (inactive), 0.916 (inactive) and 0.686, respectively. This compound also had a composite z-score in assay [2] of -0.0547.
With `COC(=O)C1(Cc2ccccc2)C=C2C(=C(c3ccccc3)C(=O)C2C)CN1` (stereo not given), the z-score in assay [1] is -1.38 (inactive); in [3], 2.11 (inactive); in [4] it was -0.0273 (inactive); in assay [5], 0.423 (inactive); in assay [6], 0.298 (inactive); in assay [7], 0.208. Further, the z-score in [8] is -0.66 (inactive); in assay [9] it was -3.74 (inactive); in assay [10], -3.29. In [2], this compound yielded a composite z-score of 1.23.

Source of the values: PubChem BioAssay.
